Inconclusive results are not listed. Calls of active or inactive are those of the source. Calls come from the whole dose curve; as a rule, active = well fitted activation curve with a large enough effect; inconclusive = small, poorly fitted or top-dose-only effect; inactive = flat fitted curve, though single readings scatter.
Assay: qHTS for Inhibitors of Cell Surface uPA Generation: Confirmatory Assay for Cherry-picked Compounds
Details: cell surface uPA activity generation, qHTS confirmation; series mostly up to 115 µM
Procedure, shortened: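 RAW 264.7 cells at 4000/well, incubated overnight, then treated with compounds. After 24 h at 37 C, viability was read by ATPlite luminescence. An increase in signal indicates blocked uPA-dependent LF entry.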

Potency, inactive:
CCOc1ccc(CCNC(=O)Cc2ccc(NC3=NC4CS(=O)(=O)CC4S3)cc2)cc1OCC (configuration not stated), CC1CN(C(=O)CCC(=O)NCc2ccccc2)c2ccccc2S1 (configuration not stated), CC(/C=C/C1(O)C(C)CC(O)CC1(C)C)OC1OC(CO)C(O)C(O)C1O (configuration not stated), Cc1ccnc(N2CCN(C(=O)CSc3nc4ccccc4nc3N3CCC(C)CC3)CC2)c1, O=C(NCCN1CCOCC1)c1ccccc1Cl, COc1ccc(/C=N/NC(=O)COc2ccc3ccccc3c2)c(C(=O)O)c1OC, Cc1ccc(N2C(=O)CC(N3CCN/C3=C3\CC/C(=C\c4ccccc4)C3=O)C2=O)cc1 (configuration not stated), NC(=O)CC[C@H](NC(=O)c1ccc(F)cc1)C(=O)OCC(=O)Nc1c(F)c(F)c(F)c(F)c1F, O=S(=O)(c1ccc2nc(N3CCN(c4ccccc4)CC3)ccc2c1)N1CCCCC1, CCOc1ccccc1CN1CCCC(CNS(=O)(=O)c2ccc(OC)cc2)C1 (configuration not stated), COc1ccc(C(C(=O)NC2CCCC2)N(C(=O)c2ccoc2C)c2ccc(C)c(C)c2)cc1 (configuration not stated), O=C(COC(=O)c1cccc([N+](=O)[O-])c1)NNC(=O)c1cccs1, CCSC1=NCCN1S(=O)(=O)c1ccc(Cl)cc1, Cc1ccc(CC2CC(=O)N(c3cc(C)ccc3C)C2=O)cc1 (configuration not stated), Nc1ccc(S(=O)(=O)c2ccccc2)nc1, COc1ccc(OC)c(S(=O)(=O)N2CCN(Cc3ccccc3)CC2)c1, CCc1ccc(OCC(=O)N(Cc2cccs2)C2CCS(=O)(=O)C2)cc1 (configuration not stated)
